From PubChem BioAssay (NCATS)
Values joined by “and” are separate entries in the source; they are usually repeats but may differ in a detail not shown here. Identical values can stand only once. Records with an inconclusive call do not appear. Active and inactive are the calls of the source. The call rests on the fitted dose curve; in most records, active means well fitted cell-killing curve with a large enough effect; inconclusive means small, poorly fitted or top-dose-only effect, or effect the other way; inactive means no such curve, though single readings can be large or run the other way.

Experiment: Viability qHTS for spleen associated tyrosine kinase inhibitor (SYKi) drug resistant MV4-11 cells (AID 1963824); further: nearly all actives have a fitted effect of over 35% in size
Conditions: SYKi-resistant MV4-11 viability, CellTiter-Glo, 72 h; series mostly up to 45 µM
Method in brief: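 CellTiter-Glo luminescence, read 10 min after reagent addition, reports viability after a 72 hr compound exposure. Cells are an MV4-11 line made resistant to SYK inhibition, seeded at 500 per well onto compound-containing plates.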
Potency means the concentration at half of the fitted maximal effect.

| Structure (SMILES) | Potency |
| --- | --- |
| Cc1ccc(-n2nc(C(C)(C)C)cc2NC(=O)Nc2cc(COc3cccnc3)[nH]n2)cc1 | 0.146 µM (active) |
| C=C(CO[C@@H]1O[C@H](CO[C@@H]2OC[C@](O)(CO)[C@H]2O)[C@@H](O)[C@H](O)[C@H]1O)C1Cc2cc(C(C)=O)ccc2O1 (stereo partly specified) | inactive |
| CC(C)=CCC/C(C)=C/CC/C(C)=C/CC[C@]1(C)CCc2cc(O)cc(C)c2O1 | inactive |
| COc1cc(CN(CCN)C(=O)c2cccs2)ccc1OCc1ccccc1 | 16.4 µM (active) |
| O=C1CCCC2=C1C(c1ncccc1Br)N=C(Nc1nc3ccccc3o1)N2 (stereo unspecified) | 2.59 µM (active) |
| C=C1C(OC(C)=O)[C@@]23CCC4[C@](C)(C(=O)O)CCC[C@@]4(C)[C@]2(O)CC[C@H]1C3 (stereo partly specified) | inactive |
| Cc1nc(C)c(CN2CCN(C(c3ccc(F)cc3)c3ccc(F)cc3)CC2)nc1C | 14.8 µM (active) |
| C[C@@H](Nc1cc(F)cc(F)c1)c1cc(C(=O)N(C)C)cc2c(=O)cc(N3CCOCC3)oc12 | 2.31 µM (active) and 6.61 µM (active) |
| CC(C)(c1ccc(O)cc1)c1ccc(O)cc1 | 27.9 µM (active) |
| CC(=O)O[C@H]1[C@@H](O)[C@H](O[C@H]2[C@@H]3C=CO[C@@H](O[C@H]4O[C@@H](CO)[C@H](O)[C@@H](O)[C@@H]4O)[C@@H]3[C@@]3(CO)O[C@@H]23)O[C@@H](C)[C@@H]1OC(=O)/C=C/c1ccccc1 | inactive |
| CCC(C)/C=C(C)/C=C/C1=CC2=C(Cl)C(=O)C(C)(O)C(=O)C2(O)C(OC)O1 (stereo unspecified) | 10 µM (active) |
